Screens as filed in PubChem.
Shown is part of a subset that was picked to be rich in hits.
AMA1 RON2 block: disrupts binding of P. falciparum AMA1 to RON2. AlphaScreen AMA1-biotinylated RON2 peptide binding. AID 720542. 0.2% of 360,000 active. Potency, µM (series often up to 58.2 µM), for the others: at the highest dose activity change, negative = inhibition, usual class: inhibitors;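 further: potency means the concentration at half of the fitted maximal effect; 0% = vehicle wells and -100% = peptide control; nearly all actives have a fitted effect of over 45% in size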
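AMA1 (3D7) with his tag at 25 nM final met compounds first, then biotinylated RON2 peptide at 25 nM; detection used donor plus acceptor beads, 10 µg/mL apiece, read by AlphaScreen after 30 min at room temperature.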
AmpC inh detg: blocks E. coli AmpC beta-lactamase in detergent assay; AmpC hydrolysis of nitrocefin, absorbance 480 nm, 0.01% Triton; 0.041% of 370,000 active; AID 485294; Potency, µM (top dose mostly 114 µM), for the others: at the highest dose activity change, negative = inhibition, actives largely listed as inhibitors;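 further: potency means the concentration at half of the fitted maximal effect; 0% = no-compound wells and -100% = no-enzyme wells; nearly all actives have a fitted effect of over 25% in size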
Target sequence (P00811 whole entry, looked up): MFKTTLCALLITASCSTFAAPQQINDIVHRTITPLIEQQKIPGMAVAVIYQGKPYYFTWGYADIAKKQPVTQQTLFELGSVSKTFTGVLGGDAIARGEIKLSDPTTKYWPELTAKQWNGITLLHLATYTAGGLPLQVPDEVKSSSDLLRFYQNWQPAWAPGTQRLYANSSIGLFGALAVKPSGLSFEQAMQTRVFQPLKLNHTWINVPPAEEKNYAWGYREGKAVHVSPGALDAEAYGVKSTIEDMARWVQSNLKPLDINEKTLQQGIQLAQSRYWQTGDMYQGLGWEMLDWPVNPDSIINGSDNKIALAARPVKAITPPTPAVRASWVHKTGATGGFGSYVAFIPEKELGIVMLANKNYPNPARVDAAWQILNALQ
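AmpC (5.3 nM in the dispensed reagent) in 20 mM phosphate pH 7.0 with 0.01% (detergent screen) or 0.0001% Triton X-100 was preincubated with compounds for 15 min at room temperature. Nitrocefin was then added from an 800 uM solution, and hydrolysis was followed at 480 nm.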
Shiga toxin inh: Shiga toxin inhibition | AID 2315 | inhibition, % at 38.7 µM | 9.2% of 290,000 active | Vero cells, Shiga toxin protein synthesis inhibition reporter; in the data active means inhibition mostly above about 28%, no sharp cut-off; inactive means mostly below about 43%; further: 0% is about no effect
SARS PLP yeast: blocks SARS-CoV papain-like protease in a yeast assay; S. cerevisiae expressing SARS-CoV PLpro, growth rescue; Potency, µM (doses to about 32.9 µM), inactives show at the highest dose activity, positive = growth rescue, usual class: activators; 0.19% of 330,000 active; calls by dose curve; further: potency means the concentration at half of the fitted maximal effect; 0% is about no effect; nearly all actives have a fitted effect of over 55% in size
CHX counter: counter-screen for Shiga toxin inhibitors: cycloheximide protein synthesis inhibition; cell reporter, cycloheximide protein synthesis inhibition counterscreen; max response, %; 12% of 300,000 active; AID 2314; in the data active means max response mostly above about 13%, no sharp cut-off; inactive means mostly below about 14%; further: read at 38.3 µM for the half of the compounds with a filed dose; 0% is about no effect
AmpC no deterg: inhibitors of E. coli AmpC beta-lactamase without detergent; AmpC nitrocefin hydrolysis, absorbance 480 nm, 0.0001% Triton; Potency, µM (top dose mostly 57.1 µM), without a hit: top-dose activity change, negative = inhibition, most hits filed as inhibitors; AID 485341; 0.52% of 330,000 active; P00811;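 further: potency means the concentration at half of the fitted maximal effect; plate controls were no compound for no effect and no enzyme for full effect; nearly all actives have a fitted effect of over 20% in size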
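20 mM phosphate pH 7.0 + 0.01% (detergent screen) or 0.0001% Triton X-100; 5.3 nM AmpC reagent; cpd preinc 15 min RT; nitrocefin (800 uM stock) to start; A480 q20 s × 4 min; Activity was normalised to no-enzyme and no-compound control wells.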
* marks the source's active call; other numbers are inactive results; i = inactive; ? = inconclusive; . = not tested or not shown; [ ] = remark or other dose. Unless noted, the call rests on the fitted dose curve; in most records, active means well fitted curve in the direction sought with a large enough effect; inconclusive means small, poorly fitted or top-dose-only effect, or another doubt; inactive means no such curve, though single readings can be large; an effect the other way counts as inactive or inconclusive.

SMILES	AMA1 RON2 block	AmpC inh detg	Shiga toxin inh	SARS PLP yeast	CHX counter	AmpC no deterg
NC(=O)Cn1nnc(-c2ccc(C(F)(F)F)cc2)n1	-6%	-3%	32*	-2%	17	2%
COc1cc(OC)nc(NC(=O)CSc2nc3ccccc3o2)n1	0%	?	-2	-2%	-3	-39%
COc1cccc2cc(C(=O)Nc3cccc(C)n3)c(=O)oc12	-19%	-13%	66*	0%	77*	-9%
Cc1nnc(NC(=O)CCC2CCCCC2)s1	7%	.	.	.	.	.
Cc1ccc(C(=O)NNC(=S)NC(=O)c2ccc(Cl)cc2Cl)cc1	50%	-8%	-1	28%	6	-36%
COc1ccc(CC(=O)Nc2ccc(-c3cn4cccc(C)c4n3)cc2)cc1OC	26%	-5%	23	2%	15	31%
CCOC(=O)CNC(=O)Nc1cc(C(=O)NCc2ccccc2OC)ccc1N1CCCC1	.	9%	.	.	.	.
O=C(CSc1nnc(NC(=O)c2c(F)cccc2Cl)s1)Nc1ccccc1F	34%	5%	19	5%	8.3*	-28%
O=S1(=O)[C@H]2C[C@@H]3C=C[C@@]2(CN1Cc1cccc(C(F)(F)F)c1)O3	1%	?	14	1%	12*	46%
N#C/C(=C/c1ccccc1)c1nn(CCO)c(N)c1C#N	4%	-1%	27*	-5%	27*	-12%
CN1CC(C(=O)c2ccccc2)C(C(=O)c2ccccc2)C1 (stereo not given)	-11%	-3%	112*	-42%	55*	-9%
Cc1cccc2c(N=Nc3ccccc3)c(O)[nH]c12	-4%	6%	57*	0%	65*	-14%
COc1ccc(/C=N/NC(=O)CCn2nnc3ccccc32)cc1	-18%	1%	53*	0%	20*	-22%
O=C(CCCC(=O)N1CCc2ccccc21)N1CCc2ccccc21	34%	-6%	-11	-2%	-2	-5%
COc1ccc(N=Cc2c(O)n(CC3CCCO3)c(=O)[nH]c2=O)cc1 (stereo not given)	-1%	-4%	28	4%	11*	-11%
FC(F)(F)Oc1ccccc1-c1nnc(-c2cccc(C(F)(F)F)c2)o1	51%	18%	-7	2%	-2	53%
Brc1ccc(COc2ncnc3ccccc23)cc1	-9%	2%	-3	-3%	7	-22%
CCC(=O)NCCc1nc2cc(NC(=O)c3ccccc3Cl)ccc2n1C	12%	-2%	62*	-5%	32*	-4%
COc1ccc(C(=O)NC2=NCCS2)cc1	1%	3%	68*	-1%	73*	-12%
O=C(/C=C/c1ccc(-c2ccccc2[N+](=O)[O-])o1)c1ccccc1	-9%[11.6 µM]	-3%	96*	-29%	51*	4%
CCC(=O)NCc1csc(-c2cccs2)n1	1%	3%	28	-1%	24*	-10%
C=C(C)C1CC=C(CN2CCC(C(=O)OCC)CC2)CC1 (stereo not given)	-10%	-13%	36	-6%	-2	-26%
COc1cc(C)ccc1OCCOCCN(C)Cc1ccccc1	?	-11%	-5	-21%	-2	1%
COc1ccc(Oc2ccc(C(F)(F)F)cc2N)cc1	11%	-2%	56*	0%	29*	-20%
Cc1cc(NC(=O)c2cccc(Cl)c2)n[nH]1	-3%	0%	.	-4%	.	-22%
SMILES	AMA1 RON2 block	AmpC inh detg	Shiga toxin inh	SARS PLP yeast	CHX counter	AmpC no deterg
Cc1cccc(NCc2ccccc2O)c1	-6%	-4%	25	-9%	18*	-25%
Cc1cccc(NC(=O)c2cccnc2)c1	34%	1%	13	10%	9	-8%
CC(=O)/C(=C/c1ccccc1)C(=O)Nc1ccccc1C	10%	-1%	-6	0%	-9	-8%
O=c1c2cnn(-c3ccccc3)c2ncn1CCc1ccccc1	22%	-12%	49*	2%	23*	-21%
O=C(O)CCC(=O)NNC(=O)c1cccs1	-19%	7%	17	0%	18*	-9%
O=C(NCc1cccnc1)c1cnc2n(c1=O)CCS2	0%	-20%	10	-16%	3	-11%
CS(=O)(=O)c1ccc(NCC2CCCO2)c([N+](=O)[O-])c1 (stereo not given)	3%	-13%	-4	1%	-3	33%
Cc1ccc(S(=O)(=O)CCC(=O)OCC(=O)N2c3ccccc3CC2C)cc1 (stereo not given)	1%	?	.	1%	.	-1%
O=C1c2cc(CO)cc(O)c2C(=O)c2c(O[C@@H]3OC(CO)[C@@H](O)[C@@H](O)[C@@H]3O)cccc21 (stereo not given in full)	-10%	.	.	.	.	.
O=C(CSc1ccccc1)Nc1nnc(COc2ccc(Cl)cc2)s1	8%	?	61*	10%	65*	-39%
COc1ccc(C(=O)Nc2nnc(C(F)(F)F)s2)cc1	0%	-25%	98*	-3%	27*	-9%
O=C(O)C1=C[C@@H](C2CC2)C[C@@H](OCCCCO)O1	32%	.	.	.	.	.
Nc1nc(-c2cccnc2)nn1C(=O)c1ccco1	.	3%	29	-1%	-3	-21%
CC1(c2ccc(OC(F)F)cc2)NC(=O)N(CC(=O)Nc2ccc3[nH]c(=O)[nH]c3c2)C1=O (stereo not given)	5%	?	.	-6%	.	-34%
CSc1ccccc1C(=O)NCc1cccnc1	-4%	-4%	-12	1%	-4	-40%
CCN(c1ccc(OC)cc1)S(=O)(=O)c1ccc(-c2cc(C)no2)s1	12%	-5%	13	6%	1	-3%
O=C(NCCCCc1ccccc1)c1ccc(Br)cc1	15%	4%	56*	-6%	38*	-26%
COc1ccc(Nc2nc(N)nc(CSc3nc4ccccc4s3)n2)cc1	.	-10%	.	.	.	.
O=C(N/N=C/c1ccc(N2CCOCC2)cc1)c1ccccn1	105%	6%	51*	-3%	27*	-3%
O=C(CSc1cn(Cc2ccccc2)c2ccccc12)Nc1nccs1	14%	-11%	76*	-4%	37*	-41%
